# Source: ChEMBL document CHEMBL2218924, “A broad activity screen in support of a chemogenomic map for kinase signalling research and drug discovery” (Biochem J, 2013)
# Tests used:
# [1] = molecular target: Ribosomal protein S6 kinase alpha-1 (Homo sapiens) (UniProt Q15418); details: at 1 µM
# [2] = molecular target: Ribosomal protein S6 kinase alpha-1 (Homo sapiens) (UniProt Q15418); details: at 10 µM
# [3] = molecular target: Ribosomal protein S6 kinase alpha-3 (Homo sapiens) (UniProt P51812); details: at 1 µM
# [4] = molecular target: Ribosomal protein S6 kinase alpha-3 (Homo sapiens) (UniProt P51812); details: at 10 µM
# [5] = molecular target: Ribosomal protein S6 kinase alpha-2 (Homo sapiens) (UniProt Q15349); details: at 1 µM
# [6] = molecular target: Ribosomal protein S6 kinase alpha-2 (Homo sapiens) (UniProt Q15349); details: at 10 µM
# [7] = molecular target: Ribosomal protein S6 kinase alpha-6 (Homo sapiens) (UniProt Q9UK32); details: at 1 µM
# [8] = molecular target: Ribosomal protein S6 kinase alpha-6 (Homo sapiens) (UniProt Q9UK32); details: at 10 µM
# [9] = molecular target: T1, Serine/threonine-protein kinase Sgk1 (Homo sapiens) (UniProt O00141); details: at 1 µM
# T1 sequence (whole entry): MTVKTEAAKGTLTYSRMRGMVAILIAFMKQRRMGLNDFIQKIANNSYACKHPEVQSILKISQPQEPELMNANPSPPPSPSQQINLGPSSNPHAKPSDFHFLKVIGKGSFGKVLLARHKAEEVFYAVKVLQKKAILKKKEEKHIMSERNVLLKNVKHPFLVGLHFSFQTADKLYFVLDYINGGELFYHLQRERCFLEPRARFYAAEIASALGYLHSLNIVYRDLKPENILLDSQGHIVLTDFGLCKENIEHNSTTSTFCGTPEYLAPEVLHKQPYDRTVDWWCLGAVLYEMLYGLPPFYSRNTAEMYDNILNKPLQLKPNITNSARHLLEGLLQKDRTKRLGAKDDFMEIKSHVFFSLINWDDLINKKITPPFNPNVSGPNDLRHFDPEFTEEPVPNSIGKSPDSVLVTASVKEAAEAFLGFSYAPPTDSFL
# [10] = molecular target: T1, Serine/threonine-protein kinase Sgk1 (Homo sapiens); details: at 10 µM
# [11] = molecular target: T2, Mitogen-activated protein kinase 12 (Homo sapiens) (UniProt P53778); details: at 1 µM
# T2 sequence (whole entry): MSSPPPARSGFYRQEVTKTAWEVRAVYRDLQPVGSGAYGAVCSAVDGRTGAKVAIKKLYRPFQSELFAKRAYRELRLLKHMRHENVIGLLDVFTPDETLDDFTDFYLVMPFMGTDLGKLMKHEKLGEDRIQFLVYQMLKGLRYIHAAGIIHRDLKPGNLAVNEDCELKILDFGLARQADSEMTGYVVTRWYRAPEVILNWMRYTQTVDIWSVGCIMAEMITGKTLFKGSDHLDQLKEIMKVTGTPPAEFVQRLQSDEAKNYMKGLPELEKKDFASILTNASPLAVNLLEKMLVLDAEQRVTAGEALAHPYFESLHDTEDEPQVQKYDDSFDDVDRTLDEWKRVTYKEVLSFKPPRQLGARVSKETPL
# [12] = molecular target: T2, Mitogen-activated protein kinase 12 (Homo sapiens); details: at 10 µM
# [13] = molecular target: T3, Tyrosine-protein kinase receptor TYRO3 (Homo sapiens) (UniProt Q06418); details: at 1 µM
# T3 sequence (whole entry): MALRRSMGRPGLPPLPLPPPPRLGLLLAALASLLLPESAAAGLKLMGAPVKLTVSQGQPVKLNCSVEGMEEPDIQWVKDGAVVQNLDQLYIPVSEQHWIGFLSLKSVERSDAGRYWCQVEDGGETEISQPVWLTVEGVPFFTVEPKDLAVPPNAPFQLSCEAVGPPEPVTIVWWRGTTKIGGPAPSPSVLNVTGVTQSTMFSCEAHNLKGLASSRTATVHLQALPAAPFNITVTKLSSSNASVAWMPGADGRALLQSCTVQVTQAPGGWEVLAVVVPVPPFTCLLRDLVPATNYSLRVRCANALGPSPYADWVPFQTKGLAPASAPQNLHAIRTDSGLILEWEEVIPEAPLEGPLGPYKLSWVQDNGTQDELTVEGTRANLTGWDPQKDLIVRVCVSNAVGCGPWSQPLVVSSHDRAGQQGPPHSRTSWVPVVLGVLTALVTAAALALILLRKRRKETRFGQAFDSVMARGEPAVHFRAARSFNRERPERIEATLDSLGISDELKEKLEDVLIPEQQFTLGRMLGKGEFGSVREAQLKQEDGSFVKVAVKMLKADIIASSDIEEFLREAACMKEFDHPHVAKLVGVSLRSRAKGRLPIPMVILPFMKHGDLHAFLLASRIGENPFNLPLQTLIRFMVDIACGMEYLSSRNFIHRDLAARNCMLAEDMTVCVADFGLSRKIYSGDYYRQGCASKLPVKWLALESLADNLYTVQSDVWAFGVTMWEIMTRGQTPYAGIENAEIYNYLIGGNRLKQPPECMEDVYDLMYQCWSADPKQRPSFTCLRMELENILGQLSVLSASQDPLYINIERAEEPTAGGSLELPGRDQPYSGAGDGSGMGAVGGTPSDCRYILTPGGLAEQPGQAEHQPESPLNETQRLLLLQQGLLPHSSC
# [14] = molecular target: T3, Tyrosine-protein kinase receptor TYRO3 (Homo sapiens); details: at 10 µM
# [15] = molecular target: Mitogen-activated protein kinase 14 (Homo sapiens) (UniProt Q16539); details: at 1 µM
# [16] = molecular target: Mitogen-activated protein kinase 14 (Homo sapiens) (UniProt Q16539); details: at 10 µM
# [17] = molecular target: Mitogen-activated protein kinase 11 (Homo sapiens) (UniProt Q15759); details: at 1 µM
# [18] = molecular target: Mitogen-activated protein kinase 11 (Homo sapiens) (UniProt Q15759); details: at 10 µM
# [19] = molecular target: T4, Mitogen-activated protein kinase 13 (Homo sapiens) (UniProt O15264); details: at 10 µM
# T4 sequence (whole entry): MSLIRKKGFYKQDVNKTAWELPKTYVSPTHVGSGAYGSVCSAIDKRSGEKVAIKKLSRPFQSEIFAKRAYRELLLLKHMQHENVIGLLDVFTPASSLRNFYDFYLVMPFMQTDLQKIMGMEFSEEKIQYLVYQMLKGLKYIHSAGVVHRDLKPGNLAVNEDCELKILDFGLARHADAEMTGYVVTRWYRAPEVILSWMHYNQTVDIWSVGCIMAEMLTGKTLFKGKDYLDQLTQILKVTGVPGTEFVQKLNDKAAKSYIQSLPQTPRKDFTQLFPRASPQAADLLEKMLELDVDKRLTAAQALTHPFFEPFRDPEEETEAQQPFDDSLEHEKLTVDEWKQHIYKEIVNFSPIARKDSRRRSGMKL
# [20] = molecular target: T4, Mitogen-activated protein kinase 13 (Homo sapiens); details: at 1 µM
# Chain of Ribosomal protein S6 kinase alpha-1 (Homo sapiens) (Q15418 whole entry): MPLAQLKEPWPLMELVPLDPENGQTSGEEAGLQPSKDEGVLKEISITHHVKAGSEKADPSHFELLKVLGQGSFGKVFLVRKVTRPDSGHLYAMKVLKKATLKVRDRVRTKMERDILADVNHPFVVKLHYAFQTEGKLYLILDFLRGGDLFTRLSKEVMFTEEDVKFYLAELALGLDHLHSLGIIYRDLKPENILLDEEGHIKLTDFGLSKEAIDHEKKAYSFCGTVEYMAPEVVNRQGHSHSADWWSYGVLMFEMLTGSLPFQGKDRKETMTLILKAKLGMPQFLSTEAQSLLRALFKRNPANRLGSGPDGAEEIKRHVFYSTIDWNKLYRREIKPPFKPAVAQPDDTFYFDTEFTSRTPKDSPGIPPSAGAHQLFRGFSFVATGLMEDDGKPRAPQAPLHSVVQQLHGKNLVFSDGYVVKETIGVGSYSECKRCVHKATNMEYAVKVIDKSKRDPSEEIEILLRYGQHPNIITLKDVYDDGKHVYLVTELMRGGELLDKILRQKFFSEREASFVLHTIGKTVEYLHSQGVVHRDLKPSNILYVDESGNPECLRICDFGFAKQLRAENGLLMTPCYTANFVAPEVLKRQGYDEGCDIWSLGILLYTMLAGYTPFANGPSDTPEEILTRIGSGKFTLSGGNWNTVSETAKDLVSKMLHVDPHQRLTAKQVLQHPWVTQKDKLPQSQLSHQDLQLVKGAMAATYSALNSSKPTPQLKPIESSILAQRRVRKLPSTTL
# Chain of Mitogen-activated protein kinase 11 (Homo sapiens) (Q15759 whole entry): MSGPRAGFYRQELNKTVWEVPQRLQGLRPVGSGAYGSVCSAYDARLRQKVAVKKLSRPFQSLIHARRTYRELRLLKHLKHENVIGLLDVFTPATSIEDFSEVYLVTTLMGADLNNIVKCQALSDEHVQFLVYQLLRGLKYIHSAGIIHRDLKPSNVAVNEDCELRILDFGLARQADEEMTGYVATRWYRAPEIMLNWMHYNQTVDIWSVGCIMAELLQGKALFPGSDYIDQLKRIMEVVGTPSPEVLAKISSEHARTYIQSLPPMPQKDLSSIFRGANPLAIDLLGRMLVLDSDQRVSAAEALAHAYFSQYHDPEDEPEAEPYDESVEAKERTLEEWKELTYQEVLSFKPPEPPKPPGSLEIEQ
# Chain of Mitogen-activated protein kinase 14 (Homo sapiens) (Q16539 whole entry): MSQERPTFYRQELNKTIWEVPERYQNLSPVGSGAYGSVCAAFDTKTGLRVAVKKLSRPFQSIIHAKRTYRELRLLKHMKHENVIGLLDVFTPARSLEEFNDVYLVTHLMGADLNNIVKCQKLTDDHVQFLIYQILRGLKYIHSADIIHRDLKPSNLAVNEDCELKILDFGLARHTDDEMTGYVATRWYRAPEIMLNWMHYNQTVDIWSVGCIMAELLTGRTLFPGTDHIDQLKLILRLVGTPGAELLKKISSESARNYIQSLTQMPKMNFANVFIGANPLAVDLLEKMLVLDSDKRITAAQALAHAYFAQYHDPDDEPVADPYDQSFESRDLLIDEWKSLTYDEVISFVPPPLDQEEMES
# Chain of Ribosomal protein S6 kinase alpha-2 (Homo sapiens) (Q15349 whole entry): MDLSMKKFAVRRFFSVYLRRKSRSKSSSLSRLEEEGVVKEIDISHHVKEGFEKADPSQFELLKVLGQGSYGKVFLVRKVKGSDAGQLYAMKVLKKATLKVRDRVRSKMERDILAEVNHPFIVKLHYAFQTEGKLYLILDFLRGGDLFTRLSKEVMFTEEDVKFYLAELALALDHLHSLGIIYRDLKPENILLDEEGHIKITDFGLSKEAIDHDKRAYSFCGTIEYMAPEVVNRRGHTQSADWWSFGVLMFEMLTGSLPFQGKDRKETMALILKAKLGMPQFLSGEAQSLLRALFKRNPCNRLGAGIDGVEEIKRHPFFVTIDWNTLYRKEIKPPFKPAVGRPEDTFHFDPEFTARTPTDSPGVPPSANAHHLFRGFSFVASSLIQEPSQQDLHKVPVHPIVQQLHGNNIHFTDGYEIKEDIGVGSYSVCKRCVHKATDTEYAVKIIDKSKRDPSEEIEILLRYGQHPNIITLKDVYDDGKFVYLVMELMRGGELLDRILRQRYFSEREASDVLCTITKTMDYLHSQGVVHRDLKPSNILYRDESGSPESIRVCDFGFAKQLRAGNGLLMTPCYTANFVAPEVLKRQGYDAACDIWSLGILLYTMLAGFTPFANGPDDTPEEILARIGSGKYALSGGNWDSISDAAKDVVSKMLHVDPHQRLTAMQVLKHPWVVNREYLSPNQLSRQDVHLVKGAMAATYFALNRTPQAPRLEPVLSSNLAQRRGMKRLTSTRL
# Chain of Ribosomal protein S6 kinase alpha-3 (Homo sapiens) (P51812 whole entry): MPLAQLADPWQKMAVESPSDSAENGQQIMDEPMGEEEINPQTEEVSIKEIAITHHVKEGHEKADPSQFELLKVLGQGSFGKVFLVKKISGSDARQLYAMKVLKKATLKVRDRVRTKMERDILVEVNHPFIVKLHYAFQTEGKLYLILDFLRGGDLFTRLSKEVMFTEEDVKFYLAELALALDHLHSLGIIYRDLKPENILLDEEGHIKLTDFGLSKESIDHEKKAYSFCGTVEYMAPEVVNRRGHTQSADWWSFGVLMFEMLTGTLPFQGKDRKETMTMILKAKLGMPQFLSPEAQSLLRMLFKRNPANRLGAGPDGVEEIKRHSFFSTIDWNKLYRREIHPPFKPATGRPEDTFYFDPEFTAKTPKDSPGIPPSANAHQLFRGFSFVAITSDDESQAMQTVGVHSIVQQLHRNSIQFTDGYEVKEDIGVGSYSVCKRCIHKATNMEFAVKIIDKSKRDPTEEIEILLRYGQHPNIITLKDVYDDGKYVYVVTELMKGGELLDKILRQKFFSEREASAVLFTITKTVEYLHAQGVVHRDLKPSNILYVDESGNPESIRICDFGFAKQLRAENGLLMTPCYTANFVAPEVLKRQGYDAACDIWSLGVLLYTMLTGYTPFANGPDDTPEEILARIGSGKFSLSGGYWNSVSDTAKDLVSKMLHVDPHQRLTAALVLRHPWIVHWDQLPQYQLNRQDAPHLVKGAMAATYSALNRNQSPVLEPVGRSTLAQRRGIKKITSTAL
# Chain of Ribosomal protein S6 kinase alpha-6 (Homo sapiens) (Q9UK32 whole entry): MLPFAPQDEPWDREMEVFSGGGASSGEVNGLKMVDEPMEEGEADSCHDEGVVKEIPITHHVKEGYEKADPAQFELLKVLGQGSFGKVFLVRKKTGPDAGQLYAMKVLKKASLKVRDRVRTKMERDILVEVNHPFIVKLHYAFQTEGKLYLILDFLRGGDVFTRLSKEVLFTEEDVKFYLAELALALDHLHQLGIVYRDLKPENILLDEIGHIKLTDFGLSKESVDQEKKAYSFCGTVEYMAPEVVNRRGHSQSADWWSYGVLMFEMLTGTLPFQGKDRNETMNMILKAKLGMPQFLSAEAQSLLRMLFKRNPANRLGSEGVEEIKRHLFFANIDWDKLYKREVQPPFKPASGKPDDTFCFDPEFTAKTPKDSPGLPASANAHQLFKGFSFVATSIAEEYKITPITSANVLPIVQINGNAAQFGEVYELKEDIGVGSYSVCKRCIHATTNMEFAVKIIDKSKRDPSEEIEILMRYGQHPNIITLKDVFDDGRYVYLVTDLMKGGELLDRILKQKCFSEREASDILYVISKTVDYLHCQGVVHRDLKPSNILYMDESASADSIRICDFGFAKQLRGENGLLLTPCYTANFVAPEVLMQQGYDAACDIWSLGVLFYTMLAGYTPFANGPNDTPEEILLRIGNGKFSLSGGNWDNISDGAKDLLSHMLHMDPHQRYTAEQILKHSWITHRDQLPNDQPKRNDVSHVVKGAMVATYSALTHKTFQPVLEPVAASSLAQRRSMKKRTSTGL
smiles,measurement,setting,value
O=C1NC(=O)c2c1c1c3ccccc3n3c1c1c2c2ccccc2n1C1CCC3O1,residual activity,[1],13%
same,residual activity,[2],7%
same,residual activity,[3],11%
same,residual activity,[4],3%
same,residual activity,[5],8%
same,residual activity,[6],8%
same,residual activity,[7],9%
same,residual activity,[8],17%
same,residual activity,[9],53%
same,residual activity,[10],43%
c1ccc(-c2cnc(Nc3ccc(OCCN4CCCC4)cc3)s2)cc1,residual activity,[11],115%
same,residual activity,[12],100%
O=c1[nH]c2ccccc2n1C1CCN(Cc2ccc(-c3nc4cc5[nH]cnc5cc4nc3-c3ccccc3)cc2)CC1,residual activity,[13],91%
same,residual activity,[14],91%
same,residual activity,[1],117%
same,residual activity,[2],84%
same,residual activity,[3],68%
same,residual activity,[4],35%
same,residual activity,[5],108%
same,residual activity,[6],93%
same,residual activity,[7],106%
same,residual activity,[8],109%
same,residual activity,[15],75%
same,residual activity,[16],113%
same,residual activity,[17],100%
same,residual activity,[18],103%
same,residual activity,[11],108%
same,residual activity,[12],82%
same,residual activity,[19],91%
same,residual activity,[9],106%
same,residual activity,[10],68%
CO[C@H]1[C@@H](OC)C[C@H](C)[C@@H](OC)C2=CC(=O)C=C(NC(=O)/C(C)=C/C=C/[C@H](OC)[C@@H](OC(N)=O)/C(C)=C/[C@@H]1C)C2=O,residual activity,[15],95%
same,residual activity,[16],106%
same,residual activity,[11],110%
same,residual activity,[12],99%
O=C(c1ccccc1)c1ccc(N2CCOCC2)cc1O,residual activity,[11],100%
same,residual activity,[12],100%
CC(C)[C@H](CO)Nc1nc(Nc2cccc(Cl)c2)c2ncn(C(C)C)c2n1,residual activity,[13],85%
same,residual activity,[14],78%
same,residual activity,[1],77%
same,residual activity,[2],19%
same,residual activity,[3],62%
same,residual activity,[4],15%
same,residual activity,[5],75%
same,residual activity,[6],21%
same,residual activity,[7],40%
same,residual activity,[8],24%
same,residual activity,[15],88%
same,residual activity,[16],80%
same,residual activity,[17],101%
same,residual activity,[18],96%
same,residual activity,[12],98%
COc1ccc2c(c1)/C(=C/c1cnc[nH]1)C(=O)N2,residual activity,[13],97%
same,residual activity,[14],73%
same,residual activity,[1],60%
same,residual activity,[2],17%
same,residual activity,[5],30%
same,residual activity,[6],4%
same,residual activity,[7],53%
same,residual activity,[8],12%
CC(C)(C)c1cc(C=C(C#N)C#N)cc(Br)c1O,residual activity,[13],112%
same,residual activity,[14],104%
same,residual activity,[1],111%
same,residual activity,[3],100%
same,residual activity,[4],78%
same,residual activity,[5],106%
same,residual activity,[6],82%
same,residual activity,[7],98%
same,residual activity,[8],106%
same,residual activity,[15],107%
same,residual activity,[16],112%
same,residual activity,[17],110%
same,residual activity,[18],101%
same,residual activity,[11],107%
same,residual activity,[12],110%
same,residual activity,[20],101%
c1ccc2c(-c3ccncc3)c[nH]c2c1,residual activity,[11],100%
same,residual activity,[12],94%
Oc1ccc(-c2nc(-c3ccc(F)cc3)c(-c3ccncc3)[nH]2)cc1,residual activity,[15],1%
same,residual activity,[16],1%
same,residual activity,[11],112%
same,residual activity,[12],67%
N#Cc1c(NC(=O)c2cccc3ccccc23)sc2c1CCCC2,residual activity,[11],96%
O=C1Nc2ccc(Br)cc2/C1=C\c1cc2c([nH]1)CCCC2,residual activity,[11],115%
same,residual activity,[12],102%
COC(=O)[C@@]1(O)C[C@H]2O[C@]1(C)n1c3ccccc3c3c4c(c5c6ccccc6n2c5c31)C(=O)NC4,residual activity,[13],6%
same,residual activity,[14],2%
same,residual activity,[1],1%
same,residual activity,[2],2%
same,residual activity,[3],1%
same,residual activity,[4],1%
same,residual activity,[5],0%
same,residual activity,[6],1%
same,residual activity,[7],-2%
same,residual activity,[8],3%
same,residual activity,[15],92%
same,residual activity,[16],67%
same,residual activity,[17],77%
same,residual activity,[18],29%
same,residual activity,[11],23%
same,residual activity,[12],2%
same,residual activity,[20],58%
same,residual activity,[19],10%
same,residual activity,[9],4%
same,residual activity,[10],1%
Cc1cc(Nc2nc(-c3ccccc3)nc3ccccc23)n[nH]1,residual activity,[11],103%
Cn1nc2c3c(cccc31)C(=O)c1ccccc1-2,residual activity,[11],99%
same,residual activity,[12],96%
O=C1c2ccccc2-c2nc3nnnn3nc21,residual activity,[13],106%
same,residual activity,[14],114%
same,residual activity,[1],109%
same,residual activity,[2],103%
same,residual activity,[3],67%
same,residual activity,[4],53%
same,residual activity,[5],120%
same,residual activity,[6],106%
same,residual activity,[15],111%
same,residual activity,[16],112%
same,residual activity,[17],102%
same,residual activity,[18],104%
same,residual activity,[11],130%
same,residual activity,[12],117%
same,residual activity,[20],119%
same,residual activity,[19],101%
same,residual activity,[9],146%
same,residual activity,[10],71%
CCc1nc(-c2ccc(OC)cc2)[nH]c1-c1ccncc1,residual activity,[13],107%
same,residual activity,[14],108%
same,residual activity,[1],105%
same,residual activity,[2],104%
same,residual activity,[3],52%
same,residual activity,[4],55%
same,residual activity,[17],56%
same,residual activity,[18],72%
same,residual activity,[11],108%
same,residual activity,[12],104%
O=C1NC(=O)C(c2cn(CCCn3ccnc3)c3ccccc23)=C1Nc1ccccc1,residual activity,[11],104%
same,residual activity,[12],100%
O=C1c2ccccc2-[n+]2ccc3c([nH]c4ccccc43)c21,residual activity,[11],89%
same,residual activity,[12],100%
CC(C)(C)n1nc(Cc2cccc3ccccc23)c2c(N)ncnc21,residual activity,[11],100%
same,residual activity,[12],98%
c1ccc(-c2n[nH]cc2-c2ccnc3ccccc23)nc1,residual activity,[11],101%
O=C1Nc2ccc3ncsc3c2/C1=C/c1c[nH]cn1,residual activity,[13],56%
same,residual activity,[14],45%
same,residual activity,[1],28%
same,residual activity,[2],4%
same,residual activity,[3],18%
same,residual activity,[4],1%
same,residual activity,[5],5%
same,residual activity,[6],-1%
same,residual activity,[7],14%
same,residual activity,[8],2%
same,residual activity,[15],80%
same,residual activity,[16],74%
same,residual activity,[17],71%
same,residual activity,[18],35%
same,residual activity,[11],50%
same,residual activity,[12],16%
same,residual activity,[20],62%
same,residual activity,[19],24%
same,residual activity,[9],31%
same,residual activity,[10],7%
